{
  "source": "PubChem BioAssay (NCATS)",
  "note": "Results filed as inconclusive are left out. Where a call stands in place of a potency, no number is given. The source made the active and inactive calls. Unless noted, calls follow the shape of the dose curve; as a rule, active = well fitted inhibition curve with a large enough effect; inconclusive = small, poorly fitted or top-dose-only effect; inactive = no such curve, though single readings can be large or run the other way.",
  "data": [
    {"experiment": "NS1 protein of Zika virus - qHTS assay to identify small molecule inhibitors in human HEK 293 cells (AID 1347053); also: nearly all actives have a fitted effect of over 55% in size", "settings": "HEK293 ZIKV MR766 infection, NS1 TR-FRET, 24 h; series mostly up to 46.1 µM", "procedure,_shortened": "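Read-out is a two-antibody TR-FRET for ZIKV NS1, normalized between uninfected cells and infected cells. Compound added 1 h before MR766 infection at MOI 0.5; human HEK 293 cells incubated 24 h, 37 C.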", "values": [
      {"smiles": "CCC1(CC)C(=O)C=CNC1=O", "outcome": "inactive"},
      {"smiles": "CCCCCN(C)CCC(O)(P(=O)(O)O)P(=O)(O)O", "outcome": "inactive"},
      {"smiles": "COC1CC(=C(c2cccs2)c2cccs2)C[N+](C)(C)C1", "note": "(stereo unspecified)", "outcome": "inactive"},
      {"smiles": "O=[N+]([O-])O[C@H]1CO[C@H]2[C@@H]1OC[C@H]2O[N+](=O)[O-]", "outcome": "inactive"},
      {"smiles": "CCCCCCC(=O)CCCCCC/C=C/C[C@@H](O)[C@H](O)[C@@](N)(CO)C(=O)O", "outcome": "inactive"},
      {"smiles": "COc1cc(CCN)cc(OC)c1OC", "outcome": "inactive"},
      {"smiles": "[N-]=[N+]=CC(=O)OC[C@H](N)C(=O)O", "outcome": "inactive"},
      {"smiles": "C[C@]12CCC(=O)C=C1CC[C@@H]1[C@@H]2CC[C@]2(C)C(=O)CC[C@@H]12", "outcome": "inactive"},
      {"smiles": "O=C(Nc1ccc(Br)cc1)c1cc(Br)cc(Br)c1O", "outcome": "inactive"},
      {"smiles": "CC(=O)NC1CCSC1=O", "note": "(stereo unspecified)", "outcome": "inactive"},
      {"smiles": "CCOP(=S)(OCC)Oc1ccc2c(C)c(Cl)c(=O)oc2c1", "outcome": "inactive"},
      {"smiles": "COc1ccc2c3c1O[C@H]1[C@H](O)CC[C@H]4[C@@H](C2)N(C)CC[C@@]341", "outcome": "inactive"},
      {"smiles": "CC(C)C[C@H](CN)CC(=O)O", "outcome": "inactive"},
      {"smiles": "O=C(N/N=C/c1ccc([N+](=O)[O-])o1)c1cc([N+](=O)[O-])cc([N+](=O)[O-])c1O", "outcome": "inactive"},
      {"smiles": "COc1cc(OC)c(OC)cc1C=O", "outcome": "inactive"},
      {"smiles": "COP(=S)(OC)Oc1ccc(SC)c(C)c1", "outcome": "inactive"},
      {"smiles": "COC(=O)[C@@H](N)CCCN/C(N)=N/[N+](=O)[O-]", "outcome": "inactive"},
      {"smiles": "O=C1CN=C(c2ccccc2)c2cc([N+](=O)[O-])ccc2N1", "outcome": "inactive"},
      {"smiles": "Nc1nc(N)nc(NC2CC2)n1", "outcome": "inactive"},
      {"smiles": "CN1CCC(O)(c2ccc(F)cc2)C(C(=O)c2ccc(F)cc2)C1", "note": "(stereo unspecified)", "outcome": "inactive"},
      {"smiles": "CN1C(=O)NC(=O)C(C)(C2=CCCCC2)C1=O", "note": "(stereo unspecified)", "outcome": "inactive"},
      {"smiles": "CCCCC/C=C\\C/C=C\\C/C=C\\C/C=C\\CCCC(=O)NCC(=O)O", "outcome": "inactive"},
      {"smiles": "NC1=NC(=O)C(c2ccccc2)O1", "note": "(stereo unspecified)", "outcome": "inactive"},
      {"smiles": "O=C(O)CCCc1ccc(N(CCCl)CCCl)cc1", "outcome": "inactive"},
      {"smiles": "c1ccc2c(c1)sc1ccccc12", "outcome": "inactive"}
    ]},
    {"experiment": "qHTS for Inhibitors of the Functional Ribonucleoprotein Complex (vRNP) of Lassa (LASV) Arenavirus: LASV Primary Screen - GLuc reporter signal (AID 1347082; calls by dose curve; tested in HEK293 reporter line; also: nearly all actives have a fitted effect of over 60% in size)", "settings": "LASV minigenome vRNP, Gaussia luciferase reporter; series mostly up to 57.5 µM", "values": [
      {"smiles": "CCC1(CC)C(=O)C=CNC1=O", "Potency": "inactive"},
      {"smiles": "CCCCCN(C)CCC(O)(P(=O)(O)O)P(=O)(O)O", "Potency": "inactive"},
      {"smiles": "COC1CC(=C(c2cccs2)c2cccs2)C[N+](C)(C)C1", "note": "(stereo unspecified)", "Potency": "inactive"},
      {"smiles": "O=[N+]([O-])O[C@H]1CO[C@H]2[C@@H]1OC[C@H]2O[N+](=O)[O-]", "Potency": "inactive"},
      {"smiles": "CCCCCCC(=O)CCCCCC/C=C/C[C@@H](O)[C@H](O)[C@@](N)(CO)C(=O)O", "Potency": "inactive"},
      {"smiles": "COc1cc(CCN)cc(OC)c1OC", "Potency": "inactive"},
      {"smiles": "[N-]=[N+]=CC(=O)OC[C@H](N)C(=O)O", "Potency": "inactive"},
      {"smiles": "C[C@]12CCC(=O)C=C1CC[C@@H]1[C@@H]2CC[C@]2(C)C(=O)CC[C@@H]12", "Potency": "inactive"},
      {"smiles": "O=C(Nc1ccc(Br)cc1)c1cc(Br)cc(Br)c1O", "Potency": "inactive"},
      {"smiles": "CC(=O)NC1CCSC1=O", "note": "(stereo unspecified)", "Potency": "inactive"},
      {"smiles": "CCOP(=S)(OCC)Oc1ccc2c(C)c(Cl)c(=O)oc2c1", "Potency": "inactive"},
      {"smiles": "COc1ccc2c3c1O[C@H]1[C@H](O)CC[C@H]4[C@@H](C2)N(C)CC[C@@]341", "Potency": "inactive"},
      {"smiles": "CC(C)C[C@H](CN)CC(=O)O", "Potency": "inactive"},
      {"smiles": "O=C(N/N=C/c1ccc([N+](=O)[O-])o1)c1cc([N+](=O)[O-])cc([N+](=O)[O-])c1O", "Potency": "inactive"},
      {"smiles": "COc1cc(OC)c(OC)cc1C=O", "Potency": "inactive"},
      {"smiles": "COP(=S)(OC)Oc1ccc(SC)c(C)c1", "Potency": "inactive"},
      {"smiles": "COC(=O)[C@@H](N)CCCN/C(N)=N/[N+](=O)[O-]", "Potency": "inactive"},
      {"smiles": "O=C1CN=C(c2ccccc2)c2cc([N+](=O)[O-])ccc2N1", "Potency": "inactive"},
      {"smiles": "Nc1nc(N)nc(NC2CC2)n1", "Potency": "inactive"},
      {"smiles": "CN1CCC(O)(c2ccc(F)cc2)C(C(=O)c2ccc(F)cc2)C1", "note": "(stereo unspecified)", "Potency": "inactive"},
      {"smiles": "CN1C(=O)NC(=O)C(C)(C2=CCCCC2)C1=O", "note": "(stereo unspecified)", "Potency": "inactive"},
      {"smiles": "CCCCC/C=C\\C/C=C\\C/C=C\\C/C=C\\CCCC(=O)NCC(=O)O", "Potency": "inactive"},
      {"smiles": "Nc1ccn(C[C@@H](CO)OCP(=O)(O)O)c(=O)n1", "Potency": "inactive"},
      {"smiles": "NC1=NC(=O)C(c2ccccc2)O1", "note": "(stereo unspecified)", "Potency": "inactive"},
      {"smiles": "O=C(O)CCCc1ccc(N(CCCl)CCCl)cc1", "Potency": "inactive"},
      {"smiles": "c1ccc2c(c1)sc1ccccc12", "Potency": "inactive"}
    ]}
  ]
}
